Measured values from PubChem BioAssay (Tox21).
Records with an inconclusive call do not appear. Activity calls are given as the source filed them. Unless noted, the call rests on the fitted dose curve; in most records, active means well fitted curve in the direction sought with a large enough effect in the repeat runs; inconclusive means weak or mixed curves; inactive means no such curve, though single readings can be large; an effect the other way counts as inactive or inconclusive.

What was measured:
[1] = qHTS assay to identify small molecule antagonists of the estrogen receptor alpha (ER-alpha) signaling pathway using the BG1 cell line in the presence of 0.1 nM 17-beta-estradiol - cell viability counter screen (AID 1259241); further: nearly all actives have a fitted effect of over 40% in size
In short: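 CellTiter-Fluor read (30 min, 37C) on ER-alpha/ERE-luc VM7Luc4E2 cells; 22 hr compound treatment; agonist 0.1 nM E2 final; same-well multiplex.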

[2] = qHTS assay to identify small molecule antagonists of the androgen receptor (AR) signaling pathway using the MDA cell line in the presence of 0.5 nM R1881 - cell viability counter screen (AID 1259242); further: nearly all actives have a fitted effect of over 45% in size
In short: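 Steps: plate MDA-kb2 cells, rest 5 hr at 37C without CO2; pin in compounds in DMSO; add R1881 to 0.5 nM final; incubate 16 hr; add CellTiter-Fluor, 30 min; read fluorescence.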

[3] = target: Androgen receptor (Homo sapiens) (UniProt P10275); test: qHTS assay to identify small molecule antagonists of the androgen receptor (AR) signaling pathway using the MDA cell line in the presence of 0.5 nM R1881 (AID 1259243); further: nearly all actives have a fitted effect of over 50% in size
Sequence of Androgen receptor (Homo sapiens) (P10275 whole entry, looked up): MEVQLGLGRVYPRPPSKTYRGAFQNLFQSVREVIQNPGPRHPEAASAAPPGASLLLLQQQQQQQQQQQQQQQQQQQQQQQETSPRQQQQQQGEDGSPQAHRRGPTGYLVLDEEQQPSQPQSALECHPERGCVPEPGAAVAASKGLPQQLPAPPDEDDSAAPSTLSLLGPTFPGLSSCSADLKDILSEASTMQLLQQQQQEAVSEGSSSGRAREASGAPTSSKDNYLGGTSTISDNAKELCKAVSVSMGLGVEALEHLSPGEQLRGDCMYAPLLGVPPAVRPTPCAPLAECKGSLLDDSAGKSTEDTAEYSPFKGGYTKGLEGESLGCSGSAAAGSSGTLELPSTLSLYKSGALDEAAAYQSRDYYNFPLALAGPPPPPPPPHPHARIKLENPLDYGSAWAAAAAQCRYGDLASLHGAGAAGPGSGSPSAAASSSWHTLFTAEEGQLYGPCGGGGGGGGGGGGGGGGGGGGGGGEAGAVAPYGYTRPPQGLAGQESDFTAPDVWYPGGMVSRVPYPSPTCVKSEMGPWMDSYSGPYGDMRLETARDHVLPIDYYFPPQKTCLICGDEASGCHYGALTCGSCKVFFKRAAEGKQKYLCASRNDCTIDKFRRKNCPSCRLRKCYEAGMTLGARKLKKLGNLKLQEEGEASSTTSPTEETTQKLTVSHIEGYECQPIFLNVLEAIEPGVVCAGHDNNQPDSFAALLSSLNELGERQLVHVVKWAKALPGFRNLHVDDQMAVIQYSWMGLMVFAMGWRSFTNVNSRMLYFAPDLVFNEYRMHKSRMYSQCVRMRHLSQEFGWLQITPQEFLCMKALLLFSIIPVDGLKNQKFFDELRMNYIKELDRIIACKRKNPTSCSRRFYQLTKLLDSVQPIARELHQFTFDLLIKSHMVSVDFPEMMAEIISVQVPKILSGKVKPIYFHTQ
In short: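 Stably transfected MDA-kb2 cells express luciferase from an MMTV promoter bearing both AR and GR response elements. Compounds plus 0.5 nM R1881 (final) were incubated 16 hr at 37C without CO2, then luminescence measured.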

[4] = target: Estrogen receptor (Homo sapiens) (UniProt P03372); test: qHTS assay to identify small molecule antagonists of the estrogen receptor alpha (ER-alpha) signaling pathway using the BG1 cell line in the presence of 0.1 nM 17-beta-estradiol (AID 1259244); further: nearly all actives have a fitted effect of over 50% in size
Sequence of Estrogen receptor (Homo sapiens) (P03372 whole entry, looked up): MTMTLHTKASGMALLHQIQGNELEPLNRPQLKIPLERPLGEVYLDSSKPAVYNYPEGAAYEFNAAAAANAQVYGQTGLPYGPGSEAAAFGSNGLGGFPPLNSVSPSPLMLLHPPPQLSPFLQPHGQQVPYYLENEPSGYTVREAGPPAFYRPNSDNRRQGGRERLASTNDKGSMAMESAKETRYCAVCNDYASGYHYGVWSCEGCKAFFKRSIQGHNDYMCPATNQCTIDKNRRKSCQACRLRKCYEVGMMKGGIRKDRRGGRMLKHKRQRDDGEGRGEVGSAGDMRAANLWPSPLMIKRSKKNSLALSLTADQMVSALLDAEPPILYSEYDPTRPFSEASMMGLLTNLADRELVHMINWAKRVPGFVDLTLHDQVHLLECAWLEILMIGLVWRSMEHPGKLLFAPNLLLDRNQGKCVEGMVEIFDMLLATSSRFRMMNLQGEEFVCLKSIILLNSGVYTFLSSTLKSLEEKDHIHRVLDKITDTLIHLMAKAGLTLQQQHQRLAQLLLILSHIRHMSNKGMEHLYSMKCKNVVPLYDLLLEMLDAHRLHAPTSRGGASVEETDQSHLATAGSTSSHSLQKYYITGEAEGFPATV
In short: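 Antagonist mode: compounds in DMSO are pinned onto VM7Luc4E2 reporter cells, 0.1 nM final 17beta-estradiol is added, and after 22 h at 37C luciferase luminescence is measured with ONE-Glo.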

[5] = qHTS assay to identify small molecule HDAC inhibitors (AID 1259364);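 further: wild-type HCT-116 cells with endogenous class I/II HDAC activity; top concentration of the series differs between compounds; nearly all actives have a fitted effect of over 45% in size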
In short: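 Cells (HCT-116, wild type) are seeded at 1,500 per well, incubated overnight, treated with compound in DMSO for 2 hr, then developed with HDAC-Glo I/II reagent for 30 min at room temperature.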

[6] = qHTS assay to identify small molecule HDAC inhibitors - cell viability counter screen (AID 1259365); further: series mostly up to about 92 µM; nearly all actives have a fitted effect of over 50% in size
In short: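 To flag cytotoxic hits, 1,500 wild-type HCT-116 cells per well, plated the day before, receive test compounds for 2hr at 37 C before CellTiter-Glo reagent and a luminescence read.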

[7] = qHTS assay to identify small molecule agonists of the sonic hedgehog signaling (Shh) pathway - cell viability counter screen (AID 1259366); further: nearly all actives have a fitted effect of over 50% in size
In short: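 Fluorescence from CellTiter-Fluor reports live cells in this counter screen. NIH/3T3-derived Gli1-Luc reporter cells receive test compounds for 24hr at 37C; reagent goes in at 23hr.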

[8] = qHTS assay to identify small molecule antagonists of the sonic hedgehog signaling (Shh) pathway - cell viability counter screen (AID 1259367); further: nearly all actives have a fitted effect of over 55% in size
In short: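 Tox21 library chemicals were tested on a Gli1-Luc NIH/3T3 clone (2,000 cells/well) stimulated by conditioned medium; viability was quantified as fluorescence from CellTiter-Fluor reagent added at 23 hr.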

[9] = qHTS assay to identify small molecule agonists of the sonic hedgehog signaling (Shh) pathway (AID 1259368; calls by dose curve;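 further: NIH/3T3-derived 3T3Gli1-Luc cells carrying a stable Gli1-driven firefly luciferase reporter; series mostly up to about 92 µM; nearly all actives have a fitted effect of over 15% in size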)
In short: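 Cells of a mouse NIH/3T3 clone stably expressing luciferase under the Gli1 transcriptional response element are exposed to test chemicals for 24 hr at 37 C. Pathway activation is detected as a rise in luminescence.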

[10] = qHTS assay to identify small molecule antagonists of the sonic hedgehog signaling (Shh) pathway (AID 1259369; calls by dose curve; further: nearly all actives have a fitted effect of over 45% in size)
In short: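 Cells are plated and held 4hr at 37 C, compounds (DMSO) are pinned in, conditioned medium is added to stimulate the pathway, and after 24hr luciferase reagent is added for 30min before luminescence is read.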

[11] = qHTS assay to identify small molecule agonists of the androgen receptor (AR) signaling pathway in the presence of an antagonist - cell viability counter screen (AID 1259379);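 further: MDA-kb2 human breast cancer cells carrying an MMTV luciferase reporter; series mostly up to about 92 µM; nearly all actives have a fitted effect of over 25% in size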
In short: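 Cytotoxicity is assessed by CellTiter-Fluor in MDA-kb2 cells carrying an MMTV-driven luciferase reporter. Cells receive 3.0uM nilutamide plus compounds at 15 concentrations and incubate 16 hr at 37C without CO2 before fluorescence reading.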

[12] = qHTS assay to identify small molecule agonists of the estrogen receptor beta (ER-beta) signaling pathway - cell viability counter screen (AID 1259380); further: nearly all actives have a fitted effect of over 30% in size
In short: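 Cytotoxicity is measured in parallel with the reporter screen: after 16 hr compound exposure at 37C and a 2 hr LiveBLAzer step, CellTiter-Glo is added to the same ER-beta-UAS-bla HEK293T wells and luminescence read after 30 min.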

[13] = target: Androgen receptor (Homo sapiens) (UniProt P10275); test: qHTS assay to identify small molecule agonists of the androgen receptor (AR) signaling pathway in the presence of an antagonist (AID 1259381; calls by dose curve; further: nearly all actives have a fitted effect of over 15% in size)
In short: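 Agonist-mode confirmation screen: human MDA-kb2 cells stably expressing luciferase under an MMTV promoter bearing AR and GR response elements, co-treated with 3.0uM nilutamide (final). Luminescence measured after 16hr compound incubation.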

[14] = qHTS assay to identify small molecule antagonists of the estrogen receptor beta (ER-beta) signaling pathway - cell viability counter screen (AID 1259382); further: series mostly up to about 92 µM; nearly all actives have a fitted effect of over 55% in size
In short: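 Cytotoxicity counter screen multiplexed with the beta-lactamase antagonist assay: GripTite HEK293T ER-beta-bla cells were treated 16 hr with test chemicals in the presence of 1nM 17-beta-estradiol, and viability was measured by CellTiter-Glo.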

[15] = target: Estrogen receptor (Homo sapiens) (UniProt P03372); test: qHTS assay to identify small molecule agonists of the estrogen receptor alpha (ER-alpha) signaling pathway in the presence of an antagonist (AID 1259383; calls by dose curve; further: top concentration of the series differs between compounds; nearly all actives have a fitted effect of over 15% in size)
In short: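 Agonist-mode confirmation in the presence of the ER antagonist ICI-182,780 at 10.0nM final. Breast-derived VM7Luc4E2 reporter cells were exposed to compounds for 22hr, and ERE-driven luciferase was quantified by luminescence.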

[16] = qHTS assay to identify small molecule agonists or antagonists of the thyroid stimulating hormone receptor (TSHR) signaling pathway - wild type cell line counter screen (AID 1259384; calls by dose curve)
In short: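 Wild-type Hek293 cells, 800/well, 18 h at 37C, then compound with Ro20-1724 for 30 min RT. cAMP by HTRF (cAMP-d2/anti-cAMP cryptate), 1 h RT, fluorescence read. 15 concentrations, triplicates.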

[17] = target: Estrogen receptor beta (Homo sapiens) (UniProt Q92731); test: qHTS assay to identify small molecule agonists of the estrogen receptor beta (ER-beta) signaling pathway (AID 1259377; active means well fitted activation curve with a large enough effect in the signal ratio in the repeat runs, not every such curve was filed as active; the % refers to the signal ratio)
Sequence of Estrogen receptor beta (Homo sapiens) (Q92731 whole entry, looked up): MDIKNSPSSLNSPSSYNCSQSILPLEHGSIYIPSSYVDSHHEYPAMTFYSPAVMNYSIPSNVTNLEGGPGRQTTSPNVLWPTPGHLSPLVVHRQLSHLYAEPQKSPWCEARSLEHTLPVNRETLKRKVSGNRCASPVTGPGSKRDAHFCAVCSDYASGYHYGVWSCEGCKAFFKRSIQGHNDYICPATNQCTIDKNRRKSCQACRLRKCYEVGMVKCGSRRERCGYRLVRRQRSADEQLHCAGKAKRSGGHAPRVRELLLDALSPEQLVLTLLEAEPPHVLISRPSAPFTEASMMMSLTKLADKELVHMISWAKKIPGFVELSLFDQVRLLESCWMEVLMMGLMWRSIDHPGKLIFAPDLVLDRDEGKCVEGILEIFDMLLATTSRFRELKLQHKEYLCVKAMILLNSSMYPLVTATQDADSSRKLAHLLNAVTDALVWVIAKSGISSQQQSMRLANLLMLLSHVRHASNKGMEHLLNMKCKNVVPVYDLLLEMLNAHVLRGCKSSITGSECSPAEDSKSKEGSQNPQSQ
In short: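 Screening used GripTite ER-beta-UAS-bla cells held in 2% charcoal-stripped FBS medium. After overnight (16 hr) compound incubation at 37C, beta-lactamase activity was detected with a FRET substrate by fluorescence.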

[18] = target: Estrogen receptor beta (Homo sapiens) (UniProt Q92731); test: qHTS assay to identify small molecule antagonists of the estrogen receptor beta (ER-beta) signaling pathway (AID 1259378; active means well fitted inhibition curve with a large enough effect in the signal ratio in the repeat runs, not every such curve was filed as active; the % refers to the signal ratio)
In short: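 ER-beta-UAS-bla HEK293T cells in 2% charcoal-stripped FBS medium treated with compound plus 1nM final 17-beta-estradiol for 16 hr at 37C. Beta-lactamase reporter read by FRET substrate fluorescence after 2 hours at room temperature.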

[19] = target: Thyrotropin receptor (Homo sapiens) (UniProt P16473); test: qHTS assay to identify small molecule antagonists of the thyroid stimulating hormone receptor (TSHR) signaling pathway (AID 1259385; calls by dose curve; further: nearly all actives have a fitted effect of over 20% in size)
Sequence of Thyrotropin receptor (Homo sapiens) (P16473 whole entry, looked up): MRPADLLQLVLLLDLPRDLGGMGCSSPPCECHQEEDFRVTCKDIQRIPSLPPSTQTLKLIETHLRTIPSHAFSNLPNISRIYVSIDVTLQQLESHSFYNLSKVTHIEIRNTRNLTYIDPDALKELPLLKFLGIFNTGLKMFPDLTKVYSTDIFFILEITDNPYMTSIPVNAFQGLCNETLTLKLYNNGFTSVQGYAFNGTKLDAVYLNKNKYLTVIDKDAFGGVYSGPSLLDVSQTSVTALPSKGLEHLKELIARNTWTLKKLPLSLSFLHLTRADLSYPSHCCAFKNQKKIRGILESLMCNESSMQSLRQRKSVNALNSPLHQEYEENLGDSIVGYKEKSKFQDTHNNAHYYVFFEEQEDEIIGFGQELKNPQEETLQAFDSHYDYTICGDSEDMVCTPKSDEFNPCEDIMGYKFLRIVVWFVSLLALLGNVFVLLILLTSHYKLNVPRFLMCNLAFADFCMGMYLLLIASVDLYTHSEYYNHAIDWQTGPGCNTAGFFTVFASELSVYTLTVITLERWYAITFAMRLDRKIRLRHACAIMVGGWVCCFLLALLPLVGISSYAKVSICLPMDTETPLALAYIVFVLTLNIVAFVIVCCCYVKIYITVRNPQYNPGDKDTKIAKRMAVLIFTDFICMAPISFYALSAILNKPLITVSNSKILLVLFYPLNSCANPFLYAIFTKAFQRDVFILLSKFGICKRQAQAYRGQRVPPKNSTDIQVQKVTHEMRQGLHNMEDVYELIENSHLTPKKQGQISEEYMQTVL
In short: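 TSHR-HEK293 cells (800/well) plated 18 h, then compounds with Ro20-1724 and TSH at 1.5 ng/mL final, 30 min at room temperature. cAMP quantified by HTRF (cAMP-d2/anti-cAMP-cryptate, 1 h); 15 concentrations in triplicate.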

Measured: Potency

O=C(C1CCCCC1)N1CC(=O)N2CCCc3ccccc3C2C1 (stereo unspecified)
inactive: [1] | [2] | [3] | [4] | [5] | [6] | [7] | [8] | [9] | [10] | [11] | [12] | [13] | [14] | [15] | [16]

O=C(OC1C[C@H]2CC[C@@H](C1)[N+]21CCCC1)C(O)(c1ccccc1)c1ccccc1 (stereo partly specified)
inactive: [1] | [2] | [3] | [6] | [7] | [8] | [9] | [10] | [17] | [18] | [11] | [12] | [13] | [14] | [16] | [19]

O=C(c1ccc(Cl)cc1)c1ccc(Cl)cc1
inactive: [1] | [2] | [3] | [4] | [5] | [7] | [9] | [10] | [17] | [11] | [12] | [13] | [14] | [15] | [16] | [19]

O=C(O)c1ccc(O)c(O)c1
inactive: [1] | [2] | [3] | [4] | [5] | [6] | [7] | [8] | [9] | [10] | [17] | [18] | [11] | [12] | [13] | [14] | [15] | [16] | [19]

O=C(O)c1ccncc1
inactive: [1] | [2] | [3] | [5] | [6] | [7] | [8] | [9] | [17] | [12] | [13] | [14] | [19]

CC(CC(C#N)(c1ccccc1)C(C)C)N(C)C (stereo unspecified)
inactive: [1] | [2] | [3] | [4] | [5] | [6] | [7] | [8] | [9] | [10] | [12] | [13] | [14] | [15] | [16]

NC(=O)c1ccccc1
inactive: [1] | [2] | [3] | [4] | [5] | [6] | [7] | [9] | [10] | [17] | [18] | [11] | [12] | [13] | [14] | [15] | [16] | [19]

CCOc1ccc2c(c1)C(C)CC(C)(C)N2 (stereo unspecified)
inactive: [1] | [2] | [3] | [5] | [6] | [7] | [8] | [9] | [10] | [17] | [18] | [11] | [12] | [13] | [14] | [19]

CC(C(=O)O)c1ccc2c(c1)Cc1cccnc1O2 (stereo unspecified)
inactive: [1] | [2] | [3] | [5] | [6] | [7] | [8] | [9] | [10] | [17] | [18] | [11] | [12] | [13] | [14] | [16] | [19]
